Measured values published in ChEMBL document CHEMBL4513216, “Probing the Open Global Health Chemical Diversity Library for Multistage-Active Starting Points for Next-Generation Antimalarials” (ACS Infect Dis, 2020).
Among all 69,000 compounds or so, about 8,600 (12%) showed an effect of 50% or more. Shown is part of a subset that was picked to be rich in strong results.

Each compound was assayed on Plasmodium berghei (assay: Screen against P. berghei liver stage (PbLuc), transformed with Luciferase, at 10uM). Conditions: tested at 10 uM.
Format: functional, HepG2

Structure (SMILES) | INHIBITION [%]
CSCCC(=O)N1CCCC(c2ncc[nH]2)C1 (stereo not given) | -8.66
c1c2c(nn1CC1CC1)C(CNC1CCOCC1)OCC2 (stereo not given) | 15.3
O=C(Cc1cccs1)N1CCC(O)(CN2CCc3ccccc3C2)C1 (stereo not given) | 38.2
CN(C)CCN1CCOCC2(CCCN(C(=O)Cc3ccccc3)C2)C1 (stereo not given) | 29
Cc1n[nH]cc1CNCc1cccc(OCC(F)(F)F)c1 | 66.3
CCc1noc(-c2cccc(C(=O)O)c2)n1 | -30
C[C@@H]1C(=O)NC[C@H]2CN(Cc3ccsc3)C[C@H]21 | 27.4
CCc1nnc(CNC2CCCN(Cc3noc(C4CC4)n3)C2)o1 (stereo not given) | -16
NC(=O)C1(CCCc2ccccn2)CCCN(c2ncccn2)C1 (stereo not given) | -6.3
Cc1cccc(CN2CCC3(CCCN(C(=O)NC(C)C)C3)C2=O)n1 (stereo not given) | 8.67
CCOc1ccc(NC(=O)N(CCC#N)Cc2ccccn2)cc1F | -1.95
CS(=O)(=O)N1CCO[C@@H]2CN(C(=O)c3cccnc3)C[C@@H]2C1 | 2.7
COc1cccc(CNc2c(C)cnc3c2c(=O)n(C)c(=O)n3C)c1 | 48.1
CCOCC(=O)NCCc1nc(C)cc(C(F)(F)F)n1 | 20.4
CC(C)OCCCNC(=O)CN1C=Nc2ccccc2S1(=O)=O | 12.7
CCn1cc(S(=O)(=O)Nc2nc3c(s2)CC(C)CC3)cn1 (stereo not given) | 11.7
Cc1cccc(C)c1NC(=O)NCC1CCCN(C2CCOCC2)C1 (stereo not given) | -15
CC(=O)N1[C@H](Cn2cncn2)C[C@@H]2CN(CC3CC3)CC[C@@H]21 | -1.83
CC1COCCN1C(=O)COc1cccc(Oc2ccccn2)c1 (stereo not given) | -20.6
O=C(CCOCC(F)(F)F)N1CCCC1c1noc(C2CC2)n1 (stereo not given) | -21.5
CCn1nc(C)c(NC(=O)c2cc(NC(=O)C3CC3)n(C)n2)c1C | 29.7
Cc1ccc(CN(C)C(=O)CN2CCCCC2Cn2cncn2)cc1 (stereo not given) | 74.2
CCc1noc(C(C)N(C)CC(=O)Nc2cccc(C)n2)n1 (stereo not given) | -29.2
CNC(=O)CN1CCC(NC(=O)Cc2ccc3c(c2)OCCO3)CC1 | -53.2
Cc1ccc(C2(O)CCN(C(=O)CCn3ccc(=O)[nH]c3=O)CC2)nc1 | 82
Cn1ccnc1C(=O)N[C@@H]1CN(Cc2ccoc2)[C@@H]2CCCO[C@@H]21 | 29.4
COCCN(C)C[C@@H]1CN(C(=O)NC2CCCCC2)C[C@@H]1CO | 50.2

Structure (SMILES) | INHIBITION [%]
CC(c1ccco1)N(C)Cc1nc2c(cnn2C)c(=O)[nH]1 (stereo not given) | 66.8
O=C(Cc1cccs1)N1CCc2nnc(COc3cncnc3)n2CC1 | 47.5
CN(C(=O)Cc1coc(-c2cccs2)n1)C1(C#N)CCC1 | 27.9
COc1ccccc1COCC(O)CN(C)Cc1cccc(Cl)c1 (stereo not given) | 24.6
CCCS(=O)(=O)N1C[C@@H](Oc2ccccn2)[C@H]2OCCC[C@H]21 | -21.1
COCC(=O)N1CCCCC1c1ccnc(Nc2cnccn2)n1 (stereo not given) | -26.2
COc1cc(C2CC(=O)Nc3c2cnn3C)ccc1O (stereo not given) | 10.9
CNC(=O)[C@H]1C[C@@H]2CN(S(=O)(=O)Cc3ccccc3)C[C@@H]2N1C | -15.7
Cc1nccn1CC1CCN(C(=O)Cc2ccccc2)CC1 | 65.9
O=C1CC2(CCN(Cc3ccsc3)C2)CN1c1ccc2c(c1)OCO2 (stereo not given) | 55.5
O=C(c1cccnc1)N1C[C@H]2CC[C@@H](C1)N(Cc1cccc(Cl)c1F)C2 | -48.4
CC1CCC(NC(=O)CNC2(c3ccc(Br)cc3)CCOCC2)CC1 (stereo not given) | 12.8
COc1ncc(-c2nccn2C(C)CCn2cccn2)cn1 (stereo not given) | 66.9
CNC(=O)c1cnc(/C=C/c2cc(OC)c(OC)c(OC)c2)s1 | 53.5
CCCc1nc(CNc2ccc(F)c(F)c2)no1 | -9.51
CCOCCN1CCN(CCc2ccc3c(c2)CCO3)CC1 | 67.6
CN(C)C(=O)N[C@H]1CN(C2CCOCC2)[C@@H]2CCCO[C@H]12 | 43.8
CCN(CC)C(=O)Cn1ccc2cc(NC(C)=O)ccc21 | -37.31
O=C(NC1CC1)C1(Cc2cc(-c3ccc(F)cc3F)no2)CCOCC1 | 31.6
O=C(c1ccsc1)N1CCCC(c2cc(C(F)(F)F)[nH]n2)C1 (stereo not given) | 57.2
CC(C)Nc1ncnc2c1CCN(C(=O)[C@H]1CCCO1)CC2 | -12.2
Cc1cc(C)nc(NC(=O)NCCCSc2nncn2C)n1 | 9
CCCn1ccnc1CN1CCCC1c1ccccn1 (stereo not given) | 56.7
COc1cccc(C2CCCN2C(=O)NCCCn2cccn2)c1 (stereo not given) | 45.7
Cc1ccc(CNC(=O)c2ccc(=O)n(C)n2)c(OC2CCCC2)c1 | 5.91
COc1cccc(-c2ccnc(C3CCNCC3)c2)c1 | -23.8
CC(C)OCCN1CCC(Nc2ncc(Br)cn2)CC1 | 28.7

Structure (SMILES) | INHIBITION [%]
Cc1[nH]ncc1C(C)NCc1cccnc1 (stereo not given) | 14.3
CC(C)(C)OC(=O)N1CCCN1C(=O)c1cccc(F)c1F | 31.9
CC(C)NC(=O)NC[C@H]1OC[C@@H](NCc2ccncc2)[C@@H]1O | -48.1
CCN(Cc1ccc2c(c1)OCO2)S(=O)(=O)N(C)C | -21.9
CC(C)[C@@H]1CN(CC(=O)NCc2ccco2)C[C@H]1NS(=O)(=O)N(C)C | 27.8
Cc1cccc(-c2nnc(C(C)NCCn3cc(C)cn3)o2)c1 (stereo not given) | 17.9
N#Cc1ccc(CN2CCCC3(Cc4ccccc4CNC3=O)C2)cc1 (stereo not given) | 43.3
Cc1csc2c(N3CCC(NCCCc4cnn(C)c4)CC3)ncnc12 | 31.6
CCN(C(=O)C1CCC1)C(c1cccnc1)c1ccc2c(c1)CCO2 (stereo not given) | 66.2
CCN(C)c1ccc(CNC(=O)CCn2cc(C)cn2)cc1F | 12.8
CC1=Nc2c(c(O)nn2C(C)C)C(c2cn(C)nc2C)S1 (stereo not given) | 33.3
O=C(Cc1ccccn1)N1CCC(c2noc(-c3ccncc3)n2)CC1 | -8.12
CC(=O)N1CCC(c2nnc3ccc(C(=O)NCCN(C)C)cn23)C1 (stereo not given) | 59.3
O=C(N1CCOCC1)[C@@]12CCO[C@@H]1CCN(CC1CCCCC1)C2 | 24.5
Nc1nc(CN2CCCCC2Cn2cncn2)nc2ccccc12 (stereo not given) | 32.9
COc1ccccc1C(C)N1CCN(S(=O)(=O)N(C)C)CC1 (stereo not given) | 14.7
OC(CN1CCC(CNCc2ccccn2)CC1)c1ccccc1 (stereo not given) | -36.1
Cc1nc2c(c(NC(C)c3nnn[nH]3)n1)Cc1ccccc1OC2 (stereo not given) | -45.5
CC(C)c1noc(-c2cccc(OCC(N)=O)c2)n1 | -110
CCC1CN(CCCO)c2ccccc2O1 (stereo not given) | 29.8
O=C(N[C@@H]1CN(c2ncccn2)C[C@@H]2CCCO[C@@H]21)c1cnccn1 | 20.2
O=C(Nc1cc(C(F)(F)F)c[nH]c1=O)N1CCOCC1 | -31.8
O=C(Cc1cccc(F)c1)N1CCc2ncnc(N3CCCC3)c2CC1 | -13.9
CCCC(=O)Nc1cc(C(=O)NC(C)Cc2ccncc2)ccc1C (stereo not given) | 57.5
Cc1ccc(C(=O)N2C[C@@H]3CN(c4ncccn4)C[C@@H]3C2)cc1 | -13.7
Cn1cccc1C(=O)NCc1cn2c(n1)CN(C(=O)c1ccsc1)CC2 | 61.1
CS(=O)(=O)N1C[C@H]2CC[C@@H](C1)N(C(=O)CCn1cnc3ccccc31)C2 | 12.9

Structure (SMILES) | INHIBITION [%]
Cc1ccc(C(=O)N2CCOC3(CCCC3)C2)c(=O)[nH]1 | 51.7
CNC(=O)C1(C)CCCN1Cc1cnn(C)c1C (stereo not given) | 37.8
Cc1cn2c(n1)CCC(NS(=O)(=O)c1sc(C)nc1C)C2 (stereo not given) | 21.5
O=c1[nH][nH]cc1-c1ccnc(NCCc2cccnc2)n1 | 59
COCc1nc(C(=O)N2CCCC2c2cc(C)on2)cs1 (stereo not given) | 0.914
O=C1CC(c2ccccc2)C2(CCN(CC3CC3)CC2)N1 (stereo not given) | 31.2
O=C(CCn1ccnc1)N1CC[C@H](Oc2cccc(F)c2)[C@@H](O)CC1 | 7.3
CCNC(=O)c1ccc(NC(=O)N(C)Cc2cccn2C)c(C)c1 | 54.6
O=C(c1cc(Br)ccc1-n1cnnn1)N1CCCC1 | 28.6
CN(C(=O)CN1CCCc2cc(F)cc(F)c21)c1ccccc1 | 43.9
Cc1nn(CC(C)C)c(N(C)C)c1CNCc1cc2ccccc2[nH]1 | 67.3
Cc1cc(S(=O)(=O)NCC(C)(C)N)c(F)cc1F | 48.8
CCc1nnc2n1CCN(C(=O)c1cc3c(F)cccc3[nH]1)C2 | 21
COCC(=O)N1CCCn2c(CN3CCCC3=O)nnc2C1 | -15.6
CC(C)(C)c1nnc(CN2CCOC(Cn3cncn3)C2)o1 (stereo not given) | 40.3
CN(C)CC(=O)N1Cc2nc(C(=O)N3CCCN(C)CC3)oc2C1 | -2.26
O=C(NCc1cccs1)c1nc2c(o1)CN(C(=O)c1cccnc1)C2 | -4.4
CN(Cc1ccccc1)C1(C(=O)O)Cc2ccccc2C1 | 26.1
CCn1ncc2c1CCCC2NCc1cc(OC)cc(OC)c1 (stereo not given) | 37.9
CS(=O)(=O)Cc1noc(CN2CCN(c3ccccc3Cl)CC2)n1 | 45.7
N#Cc1cc(S(N)(=O)=O)ccc1N1CCN(c2ccccc2)CC1 | -33.7
COc1ccc2c(c1)C1(CCN(Cc3cnn(C)c3)CC1)N(C)CC2 | -72
CCOc1ncccc1CNC(=O)Nc1ccc(OC)c(OC)c1 | -49.5
Cc1nc(CN2CCC3(CC2)CC(c2cccnc2)C(=O)N3C)cs1 (stereo not given) | 34.5
